PubChem BioAssay (NCATS)
Values joined by “and” are separate entries in the source; they are usually repeats but may differ in a detail not shown here. Equal values may be shown once. Inconclusive results are not listed. A call without a number means that no potency is given here. Active and inactive are the calls of the source. Unless noted, calls come from the whole dose curve; as a rule, active = well fitted curve in the direction sought with a large enough effect; inconclusive = small, poorly fitted or top-dose-only effect, or another doubt; inactive = no such curve, though single readings can be large; an effect the other way counts as inactive or inconclusive.

Tests used:
[1] = target: Calcium and integrin-binding protein 1 (Homo sapiens) (UniProt Q99828); assay: Primary qHTS for Identification of Calcium Integrin Binding Protein 1 (CIB1) Competitor (AID 1508620);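 note: GST tagged CIB1 binding a fluorescein labelled alphaIIb integrin peptide tracer; top concentration of the series differs between compounds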
Procedure, shortened: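 CIB1-GST (1 uM final) and compound incubated 15 min at room temperature before adding FITC-alphaIIb peptide tracer (100 nM final). Competition for binding read by fluorescence polarization (ex 480, em 540) after another 15 min at room temperature.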

[2] = Primary qHTS for small molecule stabilizers of the endoplasmic reticulum resident proteome: Secreted ER Calcium Modulated Protein (SERCaMP) assay (AID 1508630)
Procedure, shortened: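 The SH-SY5Y reporter protocol was run at 3 concentrations up to 38.3 uM (primary) or 11 concentrations (follow-up): 16 h compound, 100 nM thapsigargin for 4 h, then extracellular luciferase luminescence.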

[3] = Primary qHTS for inhibitors of nuclear receptor binding SET domain protein 2 (NSD2) in an isogenic RCH-ACV NSD2 p.E1099K mutant (9B) (AID 1645876); note: nearly all actives have a fitted effect of over 70% in size; note: potency is the fitted concentration of half-maximal effect
[4] = Primary qHTS for inhibitors of nuclear receptor binding SET domain protein 2 (NSD2) in an RCH-ACV wild type WT cells (2C) (AID 1645877); note: nearly all actives have a fitted effect of over 70% in size; note: potency is the fitted concentration of half-maximal effect
[5] = target: Cytochrome P450 2C9 (Homo sapiens) (UniProt P11712); assay: Cytochrome P450 family 2 subfamily C member 9 (CYP2C9) small molecule antagonists: luciferase biochemical (cell-free) qHTS assay (AID 1645842; active = well fitted curve in the direction sought with a large enough effect in the repeat runs; an effect the other way counts as inactive or inconclusive; note: potency is the fitted concentration of half-maximal effect; nearly all actives have a fitted effect of over 55% in size)
Procedure, shortened: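 P450-Glo CYP2C9 system: proluciferin substrate with enzyme in mix containing 0.4% BSA, 10 min at room temperature, then NADPH regeneration solution added and incubated 1 h at 37C. Detection reagent stopped reaction; luminescence read after 20 min as RLU.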

[6] = target: Catechol O-methyltransferase (Homo sapiens) (UniProt P21964); assay: Confirmatory Screen for Target Class Profiling of Small Molecule Inhibitors of Methyltransferases (AID 1745852); conditions: MTase-Glo luminescence, SAH detection, recombinant enzyme; measured here: COMT max response; stronger effect = lower value
[7] = target: N-terminal Xaa-Pro-Lys N-methyltransferase 1 (Homo sapiens) (UniProt Q9BV86); assay: Confirmatory qHTS for Inhibitors of N-terminal methyltransferase 1 (NTMT1): MTaseGlo Assay (AID 1645874); note: nearly all actives have a fitted effect of over 65% in size; note: potency is the fitted concentration of half-maximal effect
Procedure, shortened: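 SPKRIA peptide at 1 uM was methylated by 125 nM NTMT1 using 100 uM SAM over 30 min at room temperature, following a 15 min compound preincubation. Product SAH was detected luminescently.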

Sequence of N-terminal Xaa-Pro-Lys N-methyltransferase 1 (Homo sapiens) (Q9BV86 whole entry, looked up): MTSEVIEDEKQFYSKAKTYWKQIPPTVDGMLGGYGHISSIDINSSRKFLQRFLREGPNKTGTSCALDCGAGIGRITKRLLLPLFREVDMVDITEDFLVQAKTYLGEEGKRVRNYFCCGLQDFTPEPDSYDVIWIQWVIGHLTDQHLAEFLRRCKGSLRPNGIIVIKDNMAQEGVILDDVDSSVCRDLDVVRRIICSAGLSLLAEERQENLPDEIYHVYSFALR
Sequence of Calcium and integrin-binding protein 1 (Homo sapiens) (Q99828 whole entry, looked up): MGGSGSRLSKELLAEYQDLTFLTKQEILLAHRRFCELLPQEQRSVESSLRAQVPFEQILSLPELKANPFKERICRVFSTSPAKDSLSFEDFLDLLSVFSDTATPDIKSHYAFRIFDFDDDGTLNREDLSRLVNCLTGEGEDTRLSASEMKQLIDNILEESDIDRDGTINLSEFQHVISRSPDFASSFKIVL
Sequence of Catechol O-methyltransferase (Homo sapiens) (P21964 whole entry, looked up): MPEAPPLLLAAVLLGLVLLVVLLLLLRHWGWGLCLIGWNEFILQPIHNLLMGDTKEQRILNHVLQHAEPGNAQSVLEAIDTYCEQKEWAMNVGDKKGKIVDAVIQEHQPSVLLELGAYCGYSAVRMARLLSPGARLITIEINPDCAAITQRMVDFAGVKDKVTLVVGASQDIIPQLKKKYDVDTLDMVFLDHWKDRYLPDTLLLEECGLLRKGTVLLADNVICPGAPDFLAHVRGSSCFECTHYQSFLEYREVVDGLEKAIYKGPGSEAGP
Sequence of Cytochrome P450 2C9 (Homo sapiens) (P11712 whole entry, looked up): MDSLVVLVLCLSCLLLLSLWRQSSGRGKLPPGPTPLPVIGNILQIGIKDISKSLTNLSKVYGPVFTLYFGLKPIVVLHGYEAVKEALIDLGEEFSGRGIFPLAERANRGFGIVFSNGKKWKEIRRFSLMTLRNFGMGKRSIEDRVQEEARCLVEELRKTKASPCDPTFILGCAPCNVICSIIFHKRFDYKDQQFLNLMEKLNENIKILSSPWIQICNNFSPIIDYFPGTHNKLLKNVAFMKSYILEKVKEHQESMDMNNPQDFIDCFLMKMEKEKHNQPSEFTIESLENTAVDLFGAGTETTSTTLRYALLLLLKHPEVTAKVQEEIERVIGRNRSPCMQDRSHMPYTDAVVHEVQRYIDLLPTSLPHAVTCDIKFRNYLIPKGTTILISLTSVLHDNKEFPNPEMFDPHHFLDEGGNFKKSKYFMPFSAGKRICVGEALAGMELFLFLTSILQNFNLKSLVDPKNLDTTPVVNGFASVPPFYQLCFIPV

Row | SMILES | outcome [1] | Potency [2] | Potency [3] | Potency [4] | Potency [5] | activity [6] [%] | Potency [7]
1 | CC(C)(C)c1cc(C(C)(C)C)c(NC(=O)c2c[nH]c3ccccc3c2=O)cc1O | inactive | inactive | 14800 nM (active) | 16600 nM (active) |  |  | 
2 | CC(C)c1cc(-c2n[nH]c(=O)n2-c2ccc3c(ccn3C)c2)c(O)cc1O | inactive | inactive | 25.8 nM (active) and 29.5 nM (active) | 25.8 nM (active) and 29.5 nM (active) | 1690 nM (active) | -27.7 | 
3 | COCCn1c2c([n+](Cc3cnccn3)c1C)C(=O)c1ccccc1C2=O | inactive | inactive | 4.2 nM (active) | 5.9 nM (active) |  |  | 
4 | O=c1[nH]c(=O)n(C2CCCO2)cc1F (stereo not drawn) | inactive | inactive | inactive | inactive |  |  | 
5 | C[C@@H](Oc1cc(-n2cnc3ccc(CN4CCN(C)CC4)cc32)sc1C(N)=O)c1ccccc1C(F)(F)F | inactive | inactive | 29.5 nM (active) | 41.7 nM (active) |  |  | 
6 | CC(O)C1C(=O)N2C(C(=O)O)=C(SC3CNC(C(=O)N(C)C)C3)C(C)C12 (stereo not drawn) | inactive | inactive | inactive | inactive |  |  | 
7 | O=C(O)c1ccc2cc(-c3ccc(O)c(C45CC6CC(CC(C6)C4)C5)c3)ccc2c1 | inactive | inactive | 934 nM (active) | 590 nM (active) |  |  | 
8 | CC(C)C[C@H](NC(=O)CNC(=O)c1cc(Cl)ccc1Cl)B(O)O | inactive | inactive | 148 nM (active) | 93.4 nM (active) |  |  | 
9 | C=CC(=O)Nc1cc2c(Nc3ccc(F)c(Cl)c3)ncnc2cc1C#CC(C)(C)N1CCN(C)CC1 | inactive | inactive | 2630 nM (active) | 2630 nM (active) |  |  | 
10 | COc1cc2c(NC3CCN(C(C)C)CC3)nc(C3CCCCC3)nc2cc1OCCCN1CCCC1 | inactive | inactive | 9.16 µM (active) and 8.33 µM (active) | 11.5 µM (active) and 6.61 µM (active) |  | -9 | inactive
11 | C[C@]1(CO)CN(c2cc(C(=O)Nc3ccc4c(c3)-c3c(c(C(N)=O)nn3-c3ccc(F)cc3)CC4)c(Cl)cn2)C[C@@]1(C)CO | inactive | inactive | 3250 nM (active) | 3250 nM (active) |  |  | 
12 | Cc1cc(N2CCOCC2)cc2[nH]c(-c3c(NC[C@@H](O)c4cccc(Cl)c4)cc[nH]c3=O)nc12 | inactive | inactive | 1660 nM (active) | 2350 nM (active) |  |  | inactive
13 | O=C(NCCCNc1nc(Nc2cccc(NC(=O)N3CCCC3)c2)ncc1I)c1cccs1 | inactive | inactive | 5.8 µM (active) and 1.48 µM (active) | 5800 nM (active) |  |  | 6760 nM (active)
14 | N#CCNC(=O)c1ccc(-c2ccnc(Nc3ccc(N4CCOCC4)cc3)n2)cc1 | inactive | inactive | 817 nM (active) and 2.63 µM (active) | 1.15 µM (active) and 2.95 µM (active) |  |  | 
15 | CC(C)(C)c1cc(NC(=O)Nc2ccc(-c3cn4c(n3)sc3cc(OCCN5CCOCC5)ccc34)cc2)no1 | inactive | inactive | inactive | inactive |  |  | 
16 | CCc1c2c(nc3ccc(O)cc13)-c1cc3c(c(=O)n1C2)COC(=O)[C@]3(O)CC | inactive | inactive | 8.3 nM (active) | 4.7 nM (active) |  |  | 
17 | O=C1CCC[C@@H]2[C@H]3CCC[N+]4([O-])CCC[C@@H](CN12)[C@@H]34 (stereo partly drawn) | inactive | inactive | inactive | inactive |  |  | 
18 | COc1cccc2nc(-c3cccs3)nc(NN3C(=O)C=C(C)C3=O)c12 | inactive | inactive | 372 nM (active) | 263 nM (active) |  |  | 
19 | CC(C)c1ccc(Cn2ccc3c4c(N)nc(NC5CC5)nc4ccc32)cc1 | inactive | inactive | 372 nM (active) | 417 nM (active) |  |  | 
20 | Cc1nc2cnc3ccc(C#Cc4cccnc4)cc3c2n1-c1ccc(C(C)(C)C#N)cc1 | inactive | inactive | 7.31 µM (active) and 148 nM (active) | 8.2 µM (active) and 148 nM (active) |  |  | 
21 | Cc1cc(Nc2cc(N3CCN(C)CC3)nc(Sc3ccc(NC(=O)C4CC4)cc3)n2)n[nH]1 | inactive | inactive | 296 nM (active) | 46.8 nM (active) |  | -3.34 | 
22 | COc1cc2c(Oc3ccc4[nH]c(C)cc4c3F)ncnc2cc1OCCCN1CCCC1 | inactive | inactive | 4.59 µM (active) and 6.61 µM (active) | 7.28 µM (active) and 7.42 µM (active) |  |  | 
23 | Nc1cc(C(F)(F)F)c(-c2cc(N3CCOCC3)nc(N3CCOCC3)n2)cn1 | inactive | inactive | 578 nM (active) and 1.18 µM (active) | 728 nM (active) and 934 nM (active) |  |  | 
24 | O=C(CCCCCCNC(=O)c1cnc(N(c2ccccc2)c2ccccc2)nc1)NO | inactive | inactive | 728 nM (active) and 2.95 µM (active) | 365 nM (active) and 2.09 µM (active) |  |  | 
